Experimental data from PubChem BioAssay (Tox21).
Where “and” joins values, the source holds several entries; their conditions need not be identical. Equal entries are not always repeated. Results filed as inconclusive are left out. Where a call stands in place of a potency, no number is given. Some structures have more than one record in an assay (separate samples or runs), and their calls can disagree. Calls of active or inactive are those of the source. Calls come from the whole dose curve; as a rule, active = well fitted activation curve with a large enough effect in the repeat runs; inconclusive = weak or mixed curves; inactive = flat fitted curve, though single readings scatter.

test: A CellTox Green Cytotoxicity Assay to monitor cytotoxicity in HepG2 cells - 16 hour (AID 1224876); settings: CellTox Green fluorescence; series mostly up to 76.8 µM; cytotoxicity increase: at the top concentration; note: nearly all actives have a fitted effect of over 45% in size
From the text: National Center for Advancing Translational Sciences [NCATS]
NIH Chemical Genomics Center [NCGC]
U.S. Environmental Protection Agency [EPA]
National Institutes of Environmental Health Sciences [NIEHS]
National Toxicology Program [NTP]
Cell-based models are critical for drug discovery. Determining the natural cytotoxic effects resulting from test compounds is an essential research activity. A CellTox Green Cytotoxicity Assay to monitor cytotoxicity in real time of continues cell culture during 40 hours of the compound treatment was used to screen Tox21 10K library compounds in HepG2 cells. CellTox Green Cytotoxicity Assay is a nonlytic, homogeneous, biofluorescent method to measure cytotoxicity in cell culture after experimental manipulation. The assay system uses a proprietary asymmetric cyanine dye that is excluded from viable cells but preferentially stains the dead cell's DNA. […] Viable cells produce no appreciable increases in fluorescence. Therefore, the fluorescence signal produced by the binding interaction with dead cell DNA is proportional to cytotoxicity.
The mixture of HepG2 cell suspension and reagents were dispensed at 600cells/6 ul/well in 1536-well tissue culture treated black solid bottom plates using a Multidrop dispenser. After the assay plates were incubated at a 37 C/5% CO2 incubator for 5 hours, 23 nL of compounds dissolved in DMSO, positive and negative controls was transferred to the assay plate by a pintool work station. The plates were incubated at 37 C for 40 hours. The fluorescence intensity were measured at 0h, 8h, 16h, 24h, 32h and 40h time points using ViewLux plate reader during compound treatment.
Potency is the fitted concentration of half-maximal effect.

| Compound | Potency | cytotoxicity increase |
| --- | --- | --- |
| C1CCC(C(CC2CCCCN2)C2CCCCC2)CC1 (stereo not given) | 12 µM (active) | – |
| COc1ccc2c(c1)c(CC(=O)O)c(C)n2C(=O)c1ccc(Cl)cc1 | inactive | – |
| CCCCCCCC(=O)OCC(COC(=O)CCCCCCC)OC(=O)CCCCCCC | inactive | – |
| CN1[C@@H]2CC(OC(=O)[C@H](CO)c3ccccc3)C[C@H]1[C@@H]1O[C@@H]12 (stereo not given in full) | inactive | – |
| CN(C)CCOC(C)(c1ccccc1)c1ccccn1 (stereo not given) | inactive | – |
| C=C1CC[C@H](O)C/C1=C\C=C1/CCC[C@]2(C)[C@@H]([C@H](C)CCCC(C)C)CC[C@@H]12 | – | 6.58% (inactive) |
| F[B-](F)(F)F | inactive | – |
| O=c1[nH]cc(F)c(=O)[nH]1 | inactive | – |
| CNNCc1ccc(C(=O)NC(C)C)cc1 | inactive | – |
| COc1ccc(C(Cl)=C(c2ccc(OC)cc2)c2ccc(OC)cc2)cc1 | inactive | – |
| CCCCCCc1ccc(O)cc1O | inactive and 43.6 µM (active) and 21.3 µM (active) | – |
| CC(=O)C(=O)O | inactive | – |
| CS(=O)(=O)OCCCCOS(C)(=O)=O | inactive | – |
| Cc1cccc(C)c1 | inactive | – |
| CC1(C)O[C@@H]2C[C@H]3[C@@H]4CCC5=CC(=O)C=C[C@]5(C)[C@@]4(F)[C@@H](O)C[C@]3(C)[C@]2(C(=O)CO)O1 | inactive | – |
| C1=CC2C3C=CC(C3)C2C1 (stereo not given) | – | -6.62% (inactive) |
| COc1ccc2cc(S(=O)(=O)N[C@H](CC(=O)N[C@H](Cc3ccc(CN4[C@H](C)CCC[C@@H]4C)cc3)C(=O)N(C)C(C)C)c3ccc4c(c3)OCO4)ccc2c1 | 52 µM (active) | – |
| CC1(C)S[C@@H]2[C@H](NC(=O)[C@H](N)c3ccccc3)C(=O)N2[C@H]1C(=O)O | inactive | – |
| O=C(O)CC(O)C(=O)O (stereo not given) | inactive | – |
| CN(C)C(=S)SC(=S)N(C)C | inactive and 3.89 µM (active) | – |

| Compound | Potency | cytotoxicity increase |
| --- | --- | --- |
| NS(=O)(=O)O | inactive | – |
| O=C1NC(=O)C(c2ccccc2)(c2ccccc2)N1 | inactive and 23.9 µM (active) | – |
| CC(C)C(=O)Nc1ccc([N+](=O)[O-])c(C(F)(F)F)c1 | inactive | – |
| CC/C(=C(\c1ccccc1)c1ccc(OCCN(C)C)cc1)c1ccccc1 | 54.9 µM (active) [middle of 4 runs] | – |
| Cc1cc(C)nc(NS(=O)(=O)c2ccc(N)cc2)n1 | inactive | – |
| CC(C)c1c(C(=O)Nc2ccccc2)c(-c2ccccc2)c(-c2ccc(F)cc2)n1CC[C@@H](O)C[C@@H](O)CC(=O)O | inactive | – |
| O=C1OC2(c3ccccc31)c1cc(Br)c(O)c(Br)c1Oc1c2cc(Br)c(O)c1Br | 4.97 µM (active) and 14.2 µM (active) and 23.9 µM (active) | – |
| Nc1ccc(S(N)(=O)=O)cc1 | inactive | – |
| CCN(CC)C(=O)c1cccc(C)c1 | inactive | – |
| CN1CCC[C@H]1c1cccnc1 | inactive | – |
| CN1CCc2cccc3c2[C@H]1Cc1ccc(O)c(O)c1-3 | inactive | – |
| Cc1cn([C@H]2C=C[C@@H](CO)O2)c(=O)[nH]c1=O | inactive | – |
| COc1cccc(O)c1O | – | -17.1% (inactive) |
| Cc1ccc(S(=O)(=O)O)cc1 | inactive | – |
| CCCCC(CC)C(=O)O (stereo not given) | inactive | – |
| CC(O)(P(=O)(O)O)P(=O)(O)O | inactive | – |
| Cc1cc(=O)oc2cc(O)ccc12 | inactive | – |
| CC(=O)CCC(=O)O | inactive | – |
| OC[C@H]1O[C@H](O[C@]2(CCl)O[C@H](CCl)[C@@H](O)[C@@H]2O)[C@H](O)[C@@H](O)[C@H]1Cl | inactive | – |
| CCN(Cc1c(F)cccc1Cl)c1c([N+](=O)[O-])cc(C(F)(F)F)cc1[N+](=O)[O-] | – | -20.7% (inactive) |
